Assay results taken from PubChem BioAssay.
“And” between values parts separate entries of the source, which are not always exact repeats. Equal values may be shown once. The source made the active and inactive calls.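 Rule for the calls, unless noted: active = compounds whose cell count with miR-34 switched on is under 0.7 times the count with it off; inactive = the rest.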

What was measured:
[1] = P. berghei load reduction in hepatocytes – cell-based, HepG2, luciferase luminescence, HepG2 viability, primary screen (AID 624349; in the data active = parasite load remaining mostly below about 12%, no sharp cut-off; inactive = mostly above about 10%;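 note: 100% = mean of DMSO negative control wells on the same plate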); conditions: P. berghei liver stage in HepG2, luciferase luminescence, concentration not given here; parasite load remaining: stronger effect = lower value; viability: measured here: HepG2 viability without parasites
[2] = EMT-state selective cytotoxicity in co-culture – imaging, PC-3E GFP, TEM4-18 mCherry, primary screen (AID 1345086;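 active = compounds killing one labelled cell type while sparing the other, by normalised counts and ratio limits, not self-fluorescent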;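 for all read-outs here: cells exposed to compound for 72 h before imaging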;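 for red/green cell ratio (normalised): normalised mesenchymal count divided by normalised epithelial count so high means epithelial killing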); conditions: PC-3E GFP / TEM4-18 mCherry co-culture, imaging cell counts, at 1 µM; for red/green cell ratio (normalised): actives lie on both sides, counts scaled to control wells, 1 = unselective
[3] = viability loss with induced miR-34 in A549 – imaging, A549 dox-inducible miR-34, nuclei and caspase counts, primary screen (AID 1347080); conditions: A549 miR-34 inducible, Hoechst nuclei count, 48 h
[4] = MELAS cybrid and Rieske KO viability enhancers – cell-based, MELAS cybrids, Rieske KO mouse fibroblasts, CellTiter-Glo, primary screen (AID 1508586;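 active = mean z-score across replicates of 1.96 or higher in either the MELAS or the Rieske mutant cell line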;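 note: z relative to plate mean and SD of compound and empty wells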); conditions: low glucose
[5] = target: NAD(+) hydrolase SARM1 (Homo sapiens) (UniProt Q6SZW1); test: blocking NAD cleavage by SARM1 SAM-TIR – cell lysate, NAD-Glo luminescence (AID 1508614;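 active = compound whose remaining NAD level is above about 45 nM, limit read from the data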;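 note: higher remaining NAD means stronger inhibition of SARM1 NADase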); conditions: SAM-TIR HEK293T lysate NADase, at 1 µM, stronger effect = higher value
Chain of NAD(+) hydrolase SARM1 (Homo sapiens) (Q6SZW1 whole entry, looked up): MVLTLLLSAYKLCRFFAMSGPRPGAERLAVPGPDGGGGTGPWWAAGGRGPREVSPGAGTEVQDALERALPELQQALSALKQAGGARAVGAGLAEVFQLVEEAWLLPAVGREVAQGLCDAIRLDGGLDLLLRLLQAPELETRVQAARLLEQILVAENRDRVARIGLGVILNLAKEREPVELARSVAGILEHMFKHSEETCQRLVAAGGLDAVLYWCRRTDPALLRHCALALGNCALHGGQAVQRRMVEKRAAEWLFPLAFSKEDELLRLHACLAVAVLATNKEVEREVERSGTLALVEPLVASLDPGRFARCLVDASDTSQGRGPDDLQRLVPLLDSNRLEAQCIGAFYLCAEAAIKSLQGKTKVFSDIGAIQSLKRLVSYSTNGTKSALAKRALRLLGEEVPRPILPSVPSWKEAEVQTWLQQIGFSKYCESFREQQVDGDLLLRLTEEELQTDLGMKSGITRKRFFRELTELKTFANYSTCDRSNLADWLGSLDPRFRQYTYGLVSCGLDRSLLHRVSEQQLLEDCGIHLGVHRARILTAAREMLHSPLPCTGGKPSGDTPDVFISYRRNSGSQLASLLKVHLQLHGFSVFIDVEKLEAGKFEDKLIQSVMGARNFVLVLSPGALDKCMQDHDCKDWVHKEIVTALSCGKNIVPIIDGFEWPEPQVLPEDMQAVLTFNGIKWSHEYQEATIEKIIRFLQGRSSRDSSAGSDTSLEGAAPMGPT

[6] = compounds altering viability of human ES cells (AID 493140; call rule not given here;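 note: cells exposed to compounds for four days before counting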); conditions: human embryonic stem cell survival screen; stronger effect = higher value
[7] = galactose survival enhancers in mitochondrial complex I cybrids – cell-based, galactose medium, ATP luminescence, primary screen (AID 1645843;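 active = z-score of at least 1.8 in each of two replicates, scored against plate mean and spread of sample wells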;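 note: positive z means more ATP and so rescue of galactose-driven cybrid death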); conditions: complex I mutant cybrid cells, 72 h, stronger effect = higher value
[8] = measured here: epithelial PC-3E GFP cell survival
[9] = measured here: mesenchymal TEM4-18 mCherry cell survival
[10] = stronger effect = lower value, cell number ratio, induced over uninduced
[11] = measured here: relative caspase fold change +Dox/-Dox
[12] = measured here: total cells with miR-34 induction, stronger effect = lower value
[13] = measured here: total cells without miR-34 induction
[14] = MELAS cybrid survival, CellTiter-Glo 48 h, stronger effect = higher value
[15] = Rieske KO mouse fibroblast survival, CellTiter-Glo 72 h

SMILES	parasite load remaining [1]	viability [1]	red/green cell ratio (normalised) [2]	normalised cell number [2, 8]	normalised cell number [2, 9]	fold change [3, 10]	fold change [3, 11]	cell count [3, 12]	cell count [3, 13]	z-score [4, 14]	z-score [4, 15]	remaining NAD [5]	survival [6]	z-score [7]
CC(C)N1CCN(c2ccc(OC[C@H]3CO[C@](Cn4cncn4)(c4ccc(Cl)cc4Cl)O3)cc2)CC1	37.3% (inactive)	97.4%	0.77 (inactive)	1.12	0.87	0.864 (inactive)	1.54	9020	10400	-0.379 (inactive)	0.124	10 nM (inactive)	–	–
CC(=O)Nc1ccc(OC(C)=O)cc1	–	–	0.87 (inactive)	1.25	1.09	0.883 (inactive)	1.21	8510	9640	–	–	10 nM (inactive)	–	–
Cc1nccnc1N1CCCCC1	–	–	1.12 (inactive)	0.93	1.04	0.964 (inactive)	0.767	9440	9790	–	–	10 nM (inactive)	–	–
CC1(O)CCOC(=O)C1 (stereo unspecified)	86.9% (inactive)	107%	1.07 (inactive)	0.95	1.02	0.969 (inactive)	0.886	8270	8540	-0.827 (inactive)	-0.633	–	–	–
COc1cc(-c2ccc(N=Nc3ccc4c(S(=O)(=O)O)cc(S(=O)(=O)O)c(N)c4c3O)c(OC)c2)ccc1N=Nc1ccc2c(S(=O)(=O)O)cc(S(=O)(=O)O)c(N)c2c1O	77.2% (inactive) and 55.6% (inactive)	74.5% and 64.2%	1.11 (inactive)	1.16	1.29	0.857 (inactive)	0.848	8930	10400	-1.41 (inactive)	-1.32	–	5.92 (inactive)	–
C[C@H](N[C@@H](CCc1ccccc1)C(=O)O)C(=O)N1Cc2ccccc2C[C@H]1C(=O)O	–	–	0.82 (inactive)	1.1	0.91	0.868 (inactive)	0.983	8350	9630	–	–	10 nM (inactive)	–	–
Cc1c(O)c(=O)n(-c2ccccc2)n1C	37.6% (inactive) and 51.4% (inactive)	95.8% and 94.4%	0.78 (inactive)	1.09	0.85	0.946 (inactive)	1.41	8310	8790	0.46 (inactive)	-0.0513	–	23.9 (inactive)	–
C=CCOC(Cn1ccnc1)c1ccc(Cl)cc1Cl (stereo unspecified)	62.3% (inactive) and 49.7% (inactive)	79.2% and 101%	1.13 (inactive)	1.28	1.45	0.977 (inactive) and 1.23 (inactive)	0.912 and 0.451	7830 and 4360	8020 and 3550	-0.315 (inactive)	-1.27	10 nM (inactive)	5.75 (inactive)	–
NC(=O)C(c1ccccc1)(c1ccccc1)C1CCN(CCc2ccc3c(c2)CCO3)C1 (stereo unspecified)	–	–	1.14 (inactive)	1.01	1.15	0.961 (inactive) and 0.867 (inactive) and 0.884 (inactive)	1.17 and 0.544 and 0.774	7990 and 7300 and 7280	8310 and 8420 and 8230	0.59 (inactive) and -0.239 (inactive)	0.395 and -0.187	–	–	-0.58 (inactive)
CC(CCc1ccc(O)cc1)NCC(O)c1ccc(O)cc1 (stereo unspecified)	46.7% (inactive)	106%	0.98 (inactive)	0.86	0.84	0.934 (inactive) and 0.886 (inactive)	0.997 and 0.914	8460 and 9910	9050 and 11200	0.268 (inactive)	0.193	10 nM (inactive)	–	0.065 (inactive)
CO[C@H](C(=O)[C@@H](O)[C@@H](C)O)[C@@H]1Cc2cc3cc(O[C@H]4C[C@@H](O[C@H]5C[C@@H](O)[C@H](O)[C@@H](C)O5)[C@@H](O)[C@@H](C)O4)c(C)c(O)c3c(O)c2C(=O)[C@H]1O[C@H]1C[C@@H](O[C@H]2C[C@@H](O[C@H]3C[C@](C)(O)[C@H](O)[C@@H](C)O3)[C@H](O)[C@@H](C)O2)[C@H](O)[C@@H](C)O1	-0.08% (active)	93%	0.96 (inactive)	0.29	0.28	0.97 (inactive)	0.963	2240	2320	7.83 (active)	-1.51	–	–	-1.89 (inactive)
CC(O)(CC(=O)O)CC(=O)O	–	–	1.15 (inactive)	0.86	0.99	0.913 (inactive)	1.16	8220	9000	–	–	10 nM (inactive)	–	–
Cc1cc(-c2ccc(N=Nc3ccc4c(S(=O)(=O)O)cc(S(=O)(=O)O)c(N)c4c3O)c(C)c2)ccc1N=Nc1ccc2c(S(=O)(=O)O)cc(S(=O)(=O)O)c(N)c2c1O	–	–	0.96 (inactive)	0.99	0.95	0.905 (inactive)	0.718	8810	9740	–	–	10 nM (inactive)	–	–
CCOC(=O)COc1ccc2c(=O)cc(-c3ccccc3)oc2c1	–	–	0.96 (inactive)	0.88	0.85	0.922 (inactive)	0.974	8170	8860	–	–	10 nM (inactive)	–	–
Cc1c(C)c2c(c(C)c1O)CCC(C)(C(=O)O)O2 (stereo unspecified)	201% (inactive) and 66.3% (inactive)	117% and 76.7%	0.84 (inactive)	1.17	0.98	0.854 (inactive)	1.44	8370	9800	-0.259 (inactive)	-0.0183	–	0.667 (inactive)	–
CCCCCCCCCCCCCCCC(=O)OCC(O)[C@H]1OC(=O)C(O)=C1O (stereo partly specified)	30.5% (inactive)	230%	1.11 (inactive)	1.1	1.22	1.02 (inactive) and 0.87 (inactive)	0.52 and 0.622	7640 and 11300	7530 and 13000	-0.179 (inactive)	-0.164	–	–	–
